{
  "source": "PubChem BioAssay (Tox21)",
  "note": "Records with an inconclusive call do not appear. A number with no mark means an inactive call. The source made the active and inactive calls. Calls come from the whole dose curve; as a rule, active = well fitted cell-killing curve with a large enough effect in the repeat runs; inconclusive = weak or mixed curves, or effect the other way; inactive = flat fitted curve, though single readings scatter. Where a SMILES comes first, the peptide text is derived from it. [ ]: non-standard residue; d: D form. pGlu = O=C1CC[C@@H](C(=O)O)N1",
  "data": [
    {"assay": "Human pregnane X receptor (PXR) small molecule agonists, qHTS cell viability counter screen (AID 1346977); note: nearly all actives have a fitted effect of over 50% in size; note: potency is the fitted concentration of half-maximal effect; for activity change, negative = cytotoxicity: % is set by controls: 0 for no effect and ±100 for the full control effect", "settings": "PXR-Luc HepG2 viability, CellTiter-Fluor, 24 h; series mostly up to 92.4 µM; activity change, negative = cytotoxicity: at the top concentration", "excerpt": "U.S. Tox21 Program National Center for Advancing Translational Sciences [NCATS] NIH Chemical Genomics Center [NCGC] U.S. Environmental Protection Agency [EPA] National Institutes of Environmental Health Sciences [NIEHS] National Toxicology Program [NTP] U.S. Food and Drug Administration [FDA] Tox21 Assay Overview: The human pregnane X receptor (hPXR) regulates the expression of several drug metabolizing enzymes and induction of these proteins is a major mechanism for developing drug resistance in cancer. One such key enzyme catalyzing the drug metabolism is cytochrome P450 3A4 (CYP3A4). Changes in CYP3A4 expression affect drug metabolism, thereby reducing the therapeutic efficacy and altering toxicological response to a drug and which finally causes adverse drug interaction. To screen Tox21 libraries for compounds that activate hPXR-mediated CYP3A4 gene expression, PXR-Luc HepG2 cells were used. Also cytotoxicity of the compounds was tested in parallel by measuring the cell viability using CellTiter-Fluor assay system in the same wells.\nTox21 Assay Protocol Summary: PXR-Luc HepG2 cells were dispensed at 2,000 per well in 5uL of assay medium containing 5% charcoal-stripped FBS into white solid bottom 1536-well plates (Corning Life Sciences, Corning, NY) using a Multidrop Combi (Thermo Scientific, Waltham, MA) dispenser. The assay plates were incubated at 37 C and 5% CO2 for 5hr, and then 23nL of compounds dissolved in DMSO and positive control were transferred using a Pintool station (Wako, San Diego, CA). The assay plates were incubated at 37C and 5% CO2 for 24hr. For cytotoxicity read, after 23hr incubation at 37C, 1uL CellTiter-Fluor reagent (Promega Corporation, Madison, WI) was added to each well of the assay plates using Flying Reagent Dispenser (FRD, Aurora Discovery, San Diego, CA). After 1hr incubation at 37C and 5% CO2, the fluorescence signal was quantified using a ViewLux plate reader (PerkinElmer, Shelton, CT).", "values": [
      {"smiles": "CO[C@@]1(NC(=O)C(C(=O)O)c2ccc(O)cc2)C(=O)N2C(C(=O)O)=C(CSc3nnnn3C)CO[C@@H]21", "note": "(stereo not given in full)", "activity change, negative = cytotoxicity": "7.42% [at 42.5 µM]"},
      {"smiles": "CC(C)COC(=O)c1ccc(N)cc1", "activity change, negative = cytotoxicity": "12.4% [at 42.5 µM]"},
      {"smiles": "[Ca+2]", "activity change, negative = cytotoxicity": "7.79%"},
      {"smiles": "C=CC(C)(CCC=C(C)C)OC(=O)CC", "note": "(stereo not given)", "activity change, negative = cytotoxicity": "-0.712%"},
      {"smiles": "CC(C)(N)C#N", "activity change, negative = cytotoxicity": "-1.91%"},
      {"smiles": "Cc1cccc(C)c1NC(=O)CC12CCCN1CCC2", "activity change, negative = cytotoxicity": "11.9% [at 42.5 µM]"},
      {"smiles": "CC(C)(C#N)Nc1nc(Cl)nc(NC2CC2)n1", "activity change, negative = cytotoxicity": "3.36%"},
      {"smiles": "CCNC(=O)[C@@H]1CCCN1C(=O)[C@H](CCCN=C(N)N)NC(=O)[C@H](CC(C)C)NC(=O)CNC(=O)[C@H](Cc1ccc(O)cc1)NC(=O)[C@H](CO)NC(=O)[C@H](Cc1c[nH]c2ccccc12)NC(=O)[C@H](Cc1cnc[nH]1)NC(=O)[C@@H]1CCC(=O)N1", "note": "([pGlu]HWSYGLRP-NHEt)", "activity change, negative = cytotoxicity": "-1.23% [at 42.5 µM]"},
      {"smiles": "COCCOC[C@H](CC1(C(=O)NC2CCC(C(=O)O)CC2)CCCC1)C(=O)Oc1ccc2c(c1)CCC2", "note": "(stereo not given in full)", "activity change, negative = cytotoxicity": "-17.1%"},
      {"smiles": "FB(F)F", "activity change, negative = cytotoxicity": "-0.642%"},
      {"smiles": "CNCC(O)c1ccc(O)c(O)c1", "note": "(stereo not given)", "activity change, negative = cytotoxicity": "-13% [at 42.5 µM]"},
      {"smiles": "CCOC(=O)c1ccccc1", "activity change, negative = cytotoxicity": "8.21%"},
      {"smiles": "O=S(=O)(O)c1cccc2ccccc12", "activity change, negative = cytotoxicity": "5.42%"},
      {"smiles": "CC(=O)Oc1cccc(C)c1", "activity change, negative = cytotoxicity": "6.71% [at 42.5 µM]"},
      {"smiles": "Cc1coc2ccccc2c1=O", "activity change, negative = cytotoxicity": "14.9% [at 42.5 µM]"},
      {"smiles": "CCC1C(=O)OCC1Cc1cncn1C", "note": "(stereo not given)", "activity change, negative = cytotoxicity": "-2.02% [at 42.5 µM]"},
      {"smiles": "NO", "activity change, negative = cytotoxicity": "1.55%"},
      {"smiles": "NC(=O)NC1N=C([O][Al])NC1=O", "note": "(stereo not given)", "activity change, negative = cytotoxicity": "-12.7% [at 42.5 µM]"},
      {"smiles": "CC1=NN(c2cc(S(=O)(=O)O)ccc2Cl)C(=O)C1N=Nc1ccccc1", "note": "(stereo not given)", "Potency": "61.1 µM (active)"},
      {"smiles": "CCCCc1nc(Cl)c(CO)n1Cc1ccc(-c2ccccc2-c2nn[nH]n2)cc1", "activity change, negative = cytotoxicity": "5.34% [at 42.5 µM]"},
      {"smiles": "CC1OC1C1CCC2(C)OC2C1", "note": "(stereo not given)", "activity change, negative = cytotoxicity": "1.01%"},
      {"smiles": "N[C@@H](CCC(=O)O)C(=O)O", "activity change, negative = cytotoxicity": "6.53%"},
      {"smiles": "CCOC(=O)C(=O)CCCCCCl", "activity change, negative = cytotoxicity": "1.35% [at 42.5 µM]"},
      {"smiles": "NC(=O)N[C@@H](CCC(=O)O)C(=O)O", "activity change, negative = cytotoxicity": "6.27% [at 42.5 µM]"},
      {"smiles": "CC(C)CC(C)(N)C#N", "note": "(stereo not given)", "activity change, negative = cytotoxicity": "-4.23%"},
      {"smiles": "CCN1C=CN(C)C1C", "note": "(stereo not given)", "activity change, negative = cytotoxicity": "5.06%"},
      {"smiles": "Clc1cc(Cl)cc(Cl)c1", "activity change, negative = cytotoxicity": "14.4%"},
      {"smiles": "COc1ccnc(CS(=O)c2nc3cc(OC(F)F)ccc3[nH]2)c1OC", "note": "(stereo not given)", "activity change, negative = cytotoxicity": "11.6%"},
      {"smiles": "Cc1ccc(C(=O)c2ccccc2)cc1", "activity change, negative = cytotoxicity": "-0.527%"},
      {"smiles": "CCCC(=O)O[C@]1(C(=O)CC)CC[C@H]2[C@@H]3CCC4=CC(=O)CC[C@]4(C)[C@H]3[C@@H](O)C[C@@]21C", "activity change, negative = cytotoxicity": "11% [at 42.5 µM]"},
      {"smiles": "CCCC(C)C(=O)OCC", "note": "(stereo not given)", "activity change, negative = cytotoxicity": "1.06%"},
      {"smiles": "CC(=O)c1ccccc1[N+](=O)[O-]", "activity change, negative = cytotoxicity": "3%"},
      {"smiles": "CCCCCC(C)N", "note": "(stereo not given)", "activity change, negative = cytotoxicity": "0.743% [at 42.5 µM]"},
      {"smiles": "CC(C)(C)C(=O)c1ccccc1", "activity change, negative = cytotoxicity": "4.92%"},
      {"smiles": "CCOC(=O)OC(C)OC1=C(C(=O)Nc2ccccn2)N(C)S(=O)(=O)c2ccccc21", "note": "(stereo not given)", "activity change, negative = cytotoxicity": "7.98% [at 42.5 µM]"},
      {"smiles": "CC1CCC(CO)CC1", "note": "(stereo not given)", "activity change, negative = cytotoxicity": "-8.24%"},
      {"smiles": "CCCO[Si](OCCC)(OCCC)OCCC", "activity change, negative = cytotoxicity": "35.3%"},
      {"smiles": "CCC(C)(CN(C)C)OC(=O)c1ccccc1", "note": "(stereo not given)", "activity change, negative = cytotoxicity": "7.45% [at 42.5 µM]"},
      {"smiles": "CCCCS(=O)(=O)N[C@@H](Cc1ccc(OCCCCC2CCNCC2)cc1)C(=O)O", "activity change, negative = cytotoxicity": "-0.11% [at 42.5 µM]"},
      {"smiles": "COc1c(N2CCNC(C)C2)c(F)cc2c(=O)c(C(=O)O)cn(C3CC3)c12", "note": "(stereo not given)", "activity change, negative = cytotoxicity": "3.13% [at 42.5 µM]"}
    ]}
  ]
}
